# In PubChem BioAssay AID720697 (Broad Institute, 2013):
# Potency and affinity values are given separately. Inconclusive results are not listed. Entries that show only a call come without a potency. A number with no mark means an inactive call. Activity calls are given as the source filed them.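 How the source made its calls: active means signal loss with fitted half-maximal concentration at or below twice the top valid tested dose in every test run; inconclusive means runs disagree, flat 30 to 70% signal loss, or poor fit; inactive means all runs flat, opposite direction, or potency beyond limit.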
# Experiment: HEK293T cytotoxicity, dose response, cytotoxicity control for miR-122 modulator project, cell-based, inhibitor set, cherry-pick, set 2 (AID 720697)
# Conditions: HEK293T viability, CellTiter-Glo luminescence, 48 h; series mostly up to 26 µM
Compound,outcome,"activity change, negative = cytotoxicity"
CCCNC(=O)N1[C@H](CO)[C@@H](c2ccccc2)[C@H]1CNC(=O)c1ccccc1,inactive,
COc1cccc(CNC(=O)C[C@@H]2CC[C@H]3[C@H](COc4ccc(NS(=O)(=O)c5ccccc5F)cc4C(=O)N3C)O2)c1,inactive,
Cc1cc(C)nc(NS(=O)(=O)c2ccc(NC(=S)NC(=O)C3CCCC3)cc2)n1,inactive,
COCC(=O)Nc1ccc2c(c1)C(=O)N(C)[C@H]1CC[C@@H](CC(=O)NCCCN(C)C)O[C@H]1CO2,inactive,
O=C(COC(=O)Cc1ccc(S(=O)(=O)N2CCOCC2)s1)Nc1ccc2c(c1)OCO2,inactive,
O=C(Nc1ncc(Cc2cccc(C(F)(F)F)c2)s1)c1ccc(-c2cccc([N+](=O)[O-])c2)o1,,-25.5% [at 6 µM]
CN1C(=O)c2cc(NC(=O)Cc3ccccc3)ccc2OC[C@H]2O[C@H](CC(=O)O)CC[C@H]21,inactive,
CCCNC(=O)Nc1ccc2c(c1)OC[C@H](C)N(CCC)C[C@H](C)[C@H](OC)CN(C)C2=O,inactive,
C[C@H](CO)N1C[C@H](C)[C@@H](CN(C)Cc2ccc(C(F)(F)F)cc2)Oc2ccc(NS(=O)(=O)c3ccc(Cl)cc3)cc2CC1=O,inactive,
CN1C(=O)c2cc(NC(=O)c3cccc(F)c3)ccc2OC[C@@H]2O[C@H](CC(=O)Nc3ccccc3)CC[C@H]21,inactive,
C[C@@H]1CN([C@H](C)CO)S(=O)(=O)c2ccc(C3=CCCC3)cc2O[C@@H]1CN(C)C(=O)Cc1ccncc1,inactive,
CNC(=O)C[C@@H]1CC[C@@H]2[C@H](COc3ccc(NC(=O)NC(C)C)cc3C(=O)N2C)O1,inactive,
C/C=C/c1ccc([C@H]2[C@@H](CO)N(Cc3ccccn3)[C@H]2CNC(=O)CC)cc1,inactive,
COCC(=O)Nc1ccc2c(c1)C(=O)N(C)[C@@H]1CC[C@@H](CC(=O)NCc3ccc(OC)cc3)O[C@H]1CO2,inactive,
CN1C[C@@H]2[C@H](c3ccccc31)[C@@H](CO)N2C(=O)Nc1ccccc1,inactive,
CCC(=O)N1C[C@H]2[C@@H](c3ccccc31)[C@H](CO)N2Cc1cc(F)ccc1F,inactive,
CN1C(=O)c2cc(NC(=O)c3cccc(F)c3)ccc2OC[C@@H]2O[C@@H](CC(=O)Nc3ccccc3)CC[C@@H]21,inactive,

Compound,outcome,"activity change, negative = cytotoxicity"
CCNC(=O)Nc1ccc2c(c1)C(=O)N(C)[C@H]1CC[C@H](CC(=O)Nc3cccc(F)c3)O[C@@H]1CO2,inactive,
CCC(=O)Nc1ccc2c(c1)C(=O)N(C)[C@@H]1CC[C@H](CC(=O)NCCN3CCCCC3)O[C@H]1CO2,inactive,
C[C@@H]1CN([C@H](C)CO)C(=O)c2cc(-c3cncnc3)cnc2O[C@H]1CN(C)Cc1ccc(Oc2ccccc2)cc1,inactive,
COCC(=O)Nc1ccc2c(c1)C(=O)N(C)[C@H]1CC[C@@H](CC(=O)NCCCN(C)C)O[C@@H]1CO2,inactive,
O=C(COC(=O)c1ccccc1)Nc1cc(Cl)ccc1Oc1ccccc1,inactive,
c1ccc(-n2nnnc2NCCc2c[nH]c3ccccc23)cc1,inactive,
C/C=C/c1ccc([C@H]2[C@@H](CNC(=O)c3ccncc3)N(C(=O)CC)[C@H]2CO)cc1,inactive,
CCC(=O)N1[C@H](CO)[C@H](c2ccccc2)[C@@H]1CN(CC)C(=O)c1ccccc1,inactive,
C/C=C/c1ccc2c(c1)O[C@H](CN(C)C(=O)NCCC)[C@H](C)CN([C@@H](C)CO)S2(=O)=O,inactive,
CC(C)NC(=O)Nc1ccc2c(c1)C(=O)N(C)[C@@H]1CC[C@@H](CC(=O)NCC(F)(F)F)O[C@@H]1CO2,inactive,
CC(C)NC(=O)Nc1ccc2c(c1)C(=O)N(C)[C@H]1CC[C@H](CC(=O)NCC(F)(F)F)O[C@H]1CO2,inactive,
CNC[C@H]1Oc2cc(C#CC3CCCC3)ccc2S(=O)(=O)N([C@H](C)CO)C[C@H]1C,inactive,
CC(=O)N(C[C@H]1N[C@H](CO)[C@@H]1c1ccc(-c2ccccc2)cc1)C(C)C,inactive,
CN1C(=O)c2cc(NC(=O)Nc3cccc(Cl)c3)ccc2OC[C@@H]2O[C@H](CC(=O)NCCc3ccncc3)CC[C@H]21,inactive,
COc1cccc(-c2csc(N3CCN(CC(=O)Nc4ccc5c(c4)OCO5)CC3)n2)c1,inactive,
CN1C(=O)c2cc(NC(=O)Cc3ccccc3)ccc2OC[C@@H]2O[C@@H](CC(=O)NCc3ccc(Cl)cc3)CC[C@H]21,inactive,
C/C=C/c1ccc([C@H]2[C@@H](CO)N(Cc3ccccn3)[C@@H]2CNC(=O)CC)cc1,inactive,
